According to PubChem BioAssay (EPA / NIEHS):
Results filed as inconclusive are left out. Active and inactive are the calls of the source. How the source made its calls, unless noted: active means hit-call score of the fitted dose curve at least 0.9, where 1 is the maximum; inconclusive means response in the unintended direction; inactive means score below 0.9.

What was measured:
[1] = ATG_TCF_b_cat_CIS: Attagene CIS-FACTORIAL HepG2 Assay for human T-Cell-Factor with beta-catenin (TCF/b-cat) (AID 2282965; active means hit-call score of the fitted dose curve at least 0.9, where 1 is the maximum; inactive means score below 0.9); details: HepG2 TCF/beta-catenin cis-reporter transcription, actives raise or lower the signal
In short: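 HepG2, transient MRTU transfection, cis-element-driven reporters (endogenous TFs). 24 h compound exposure. Readout: reporter mRNA by RT-PCR + 6-FAM primer extension, HpaI digest, capillary electrophoresis. Gain/loss fit vs DMSO baseline.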

[2] = ATG_TAL_CIS: Attagene CIS-FACTORIAL HepG2 Assay for human TAL Basal Promoter (AID 2282966; active means hit-call score of the fitted dose curve at least 0.9, where 1 is the maximum; inactive means score below 0.9;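 further: background control endpoint measuring basal TAL promoter reporter mRNA not a specific factor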); details: HepG2 Attagene cis-factorial TAL promoter reporter; actives raise or lower the signal
In short: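 Basal-promoter background-control endpoint from a multiplexed HepG2 reporter panel. Cells were exposed 24 h, then reporter mRNA was read by RT-PCR/CE fluorescence and fitted in both directions relative to DMSO.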

[3] = ATG_TGFb_CIS: Attagene CIS-FACTORIAL HepG2 Assay for human Transforming Growth Factor (TGF) (AID 2282967; active means hit-call score of the fitted dose curve at least 0.9, where 1 is the maximum; inactive means score below 0.9); details: HepG2 Attagene CIS TGFb reporter, mRNA transcription; actives raise or lower the signal
In short: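 Bidirectional fitting relative to DMSO gave the endpoint. Underlying data: reporter mRNA from HepG2 cells carrying transiently transfected cis-regulated reporter constructs, harvested 24 h after dosing and analyzed by RT-PCR and capillary electrophoresis.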

[4] = ATG_VDRE_CIS: Attagene CIS-FACTORIAL HepG2 Assay for human Vitamin D Receptor Element (VDRE) (AID 2282968; active means hit-call score of the fitted dose curve at least 0.9, where 1 is the maximum; inactive means score below 0.9); details: HepG2 VDRE cis-reporter transcription, actives raise or lower the signal
In short: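 Compounds were applied for 24 h to HepG2 cells transfected with promoter-regulated reporter units. Total RNA was reverse-transcribed, and reporter amplicons were fluorescently labelled and sized by capillary electrophoresis.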

[5] = biological target: Nuclear receptor subfamily 1 group I member 3 (Homo sapiens) (UniProt Q14994); experiment: ATG_CAR_TRANS: Attagene TRANS-FACTORIAL HepG2 Assay for human Constitutive Androstane Receptor (CAR) (AID 2282969); details: HepG2 Attagene TRANS-FACTORIAL CAR reporter;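 further: activators raise reporter mRNA above DMSO so AC50 marks induction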
Nuclear receptor subfamily 1 group I member 3 (Homo sapiens), sequence (Q14994 whole entry, looked up, the tested form may be a part): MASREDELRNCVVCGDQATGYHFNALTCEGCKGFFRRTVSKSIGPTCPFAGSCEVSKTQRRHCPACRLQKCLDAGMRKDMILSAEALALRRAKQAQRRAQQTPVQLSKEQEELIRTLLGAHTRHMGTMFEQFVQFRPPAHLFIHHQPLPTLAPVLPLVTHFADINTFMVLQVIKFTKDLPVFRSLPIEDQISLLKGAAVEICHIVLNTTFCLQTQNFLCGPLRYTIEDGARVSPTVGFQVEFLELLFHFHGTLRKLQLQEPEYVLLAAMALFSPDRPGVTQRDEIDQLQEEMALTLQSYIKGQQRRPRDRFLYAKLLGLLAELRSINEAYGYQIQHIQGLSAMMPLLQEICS
In short: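 Transiently transfected HepG2, multiplex TRANS reporters (CAR-Gal4 chimera driving GAL4-UAS reporter). 24 h dosing. Readout: reporter transcript by RT-PCR + capillary electrophoresis, fluorescence intensity; positive direction vs DMSO.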

[6] = biological target: Estrogen receptor (Homo sapiens) (UniProt P03372); experiment: ATG_ERa_TRANS: Attagene TRANS-FACTORIAL HepG2 Assay for human Estrogen Receptor alpha (ERa) (AID 2282970); details: HepG2 Attagene TRANS ERa GAL4 reporter, mRNA
Estrogen receptor (Homo sapiens), sequence (P03372 whole entry, looked up, the tested form may be a part): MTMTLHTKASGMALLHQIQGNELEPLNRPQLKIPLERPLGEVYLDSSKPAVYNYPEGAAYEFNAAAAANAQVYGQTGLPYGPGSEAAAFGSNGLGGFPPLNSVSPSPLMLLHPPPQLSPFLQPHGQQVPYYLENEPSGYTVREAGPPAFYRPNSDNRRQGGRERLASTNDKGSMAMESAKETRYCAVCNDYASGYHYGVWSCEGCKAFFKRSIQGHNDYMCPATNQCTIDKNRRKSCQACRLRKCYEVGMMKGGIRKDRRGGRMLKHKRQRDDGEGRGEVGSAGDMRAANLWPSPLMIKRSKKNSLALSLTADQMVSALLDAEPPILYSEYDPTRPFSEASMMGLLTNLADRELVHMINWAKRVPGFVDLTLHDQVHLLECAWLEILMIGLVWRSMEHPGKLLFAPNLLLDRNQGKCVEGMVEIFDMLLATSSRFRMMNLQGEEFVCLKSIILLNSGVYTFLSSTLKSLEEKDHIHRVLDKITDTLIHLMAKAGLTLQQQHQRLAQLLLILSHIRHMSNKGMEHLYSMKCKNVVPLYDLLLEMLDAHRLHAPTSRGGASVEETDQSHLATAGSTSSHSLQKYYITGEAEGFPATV
In short: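 Gal4-fusion ERa transactivation, measured as reporter transcript level in transiently transfected HepG2 cells. Exposure 24 h; RT-PCR plus capillary electrophoresis with fluorescence detection.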

[7] = biological target: X-box-binding protein 1 (Homo sapiens) (UniProt P17861); experiment: ATG_Xbp1_CIS: Attagene CIS-FACTORIAL HepG2 Assay for human X-box Binding Protein 1 (XBP1) (AID 2282972; active means hit-call score of the fitted dose curve at least 0.9, where 1 is the maximum; inactive means score below 0.9); details: HepG2 XBP1 cis-element reporter, Attagene multiplex; actives raise or lower the signal
X-box-binding protein 1 (Homo sapiens), sequence (P17861 whole entry, looked up): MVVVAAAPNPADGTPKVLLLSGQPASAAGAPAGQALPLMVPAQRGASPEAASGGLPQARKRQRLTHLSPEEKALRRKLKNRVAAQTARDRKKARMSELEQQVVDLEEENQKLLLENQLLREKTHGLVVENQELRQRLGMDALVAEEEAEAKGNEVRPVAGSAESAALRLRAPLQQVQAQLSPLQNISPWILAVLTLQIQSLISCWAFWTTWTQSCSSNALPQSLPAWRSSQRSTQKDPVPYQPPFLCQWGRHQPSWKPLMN
In short: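 Human hepatoma HepG2, cis-element reporter system, 24 h treatment; mRNA quantified by RT-PCR/CE fluorescence; fit relative to DMSO.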

[8] = biological target: Glucocorticoid receptor (Homo sapiens) (UniProt P04150); experiment: ATG_GR_TRANS: Attagene TRANS-FACTORIAL HepG2 Assay for human Glucocorticoid Receptor (GR) (AID 2282978); details: HepG2 Attagene TRANS GR reporter, mRNA transcription;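 further: activators score as hits since higher reporter transcript over DMSO is fitted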
Glucocorticoid receptor (Homo sapiens), sequence (P04150 whole entry, looked up, the tested form may be a part): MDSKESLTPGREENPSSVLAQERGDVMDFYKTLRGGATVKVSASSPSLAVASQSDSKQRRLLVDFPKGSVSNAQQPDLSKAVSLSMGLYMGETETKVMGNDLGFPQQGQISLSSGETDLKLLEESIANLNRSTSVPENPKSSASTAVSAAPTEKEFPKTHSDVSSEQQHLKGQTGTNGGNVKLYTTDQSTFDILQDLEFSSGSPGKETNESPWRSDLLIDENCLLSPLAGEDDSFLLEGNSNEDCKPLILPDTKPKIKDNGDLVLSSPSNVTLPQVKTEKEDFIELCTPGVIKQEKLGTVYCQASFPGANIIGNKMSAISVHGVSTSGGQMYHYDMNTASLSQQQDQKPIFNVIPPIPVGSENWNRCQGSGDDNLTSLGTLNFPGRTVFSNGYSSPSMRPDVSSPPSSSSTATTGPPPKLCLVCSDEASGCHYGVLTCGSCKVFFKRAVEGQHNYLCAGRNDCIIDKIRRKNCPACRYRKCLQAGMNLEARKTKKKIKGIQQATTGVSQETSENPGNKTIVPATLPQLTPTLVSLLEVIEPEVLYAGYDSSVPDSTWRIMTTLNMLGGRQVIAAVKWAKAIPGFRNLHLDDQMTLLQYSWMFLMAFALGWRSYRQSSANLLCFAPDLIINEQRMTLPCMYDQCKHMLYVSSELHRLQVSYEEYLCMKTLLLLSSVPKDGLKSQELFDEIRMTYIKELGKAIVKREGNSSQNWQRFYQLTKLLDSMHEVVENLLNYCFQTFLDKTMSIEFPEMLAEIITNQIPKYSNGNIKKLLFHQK
In short: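 Exogenous NR-GAL4 fusion activity was assessed through induced GAL4-UAS reporter transcripts in transfected human HepG2 cells, quantified after 24 h by RT-PCR and fluorescent capillary electrophoresis with DMSO as baseline.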

[9] = biological target: Oxysterols receptor LXR-alpha (Homo sapiens) (UniProt Q13133); experiment: ATG_LXRa_TRANS: Attagene TRANS-FACTORIAL HepG2 Assay for human Liver X Receptor alpha (LXRa) (AID 2282980); details: HepG2 Attagene TRANS reporter, LXRa transactivation
Oxysterols receptor LXR-alpha (Homo sapiens), sequence (Q13133 whole entry, looked up, the tested form may be a part): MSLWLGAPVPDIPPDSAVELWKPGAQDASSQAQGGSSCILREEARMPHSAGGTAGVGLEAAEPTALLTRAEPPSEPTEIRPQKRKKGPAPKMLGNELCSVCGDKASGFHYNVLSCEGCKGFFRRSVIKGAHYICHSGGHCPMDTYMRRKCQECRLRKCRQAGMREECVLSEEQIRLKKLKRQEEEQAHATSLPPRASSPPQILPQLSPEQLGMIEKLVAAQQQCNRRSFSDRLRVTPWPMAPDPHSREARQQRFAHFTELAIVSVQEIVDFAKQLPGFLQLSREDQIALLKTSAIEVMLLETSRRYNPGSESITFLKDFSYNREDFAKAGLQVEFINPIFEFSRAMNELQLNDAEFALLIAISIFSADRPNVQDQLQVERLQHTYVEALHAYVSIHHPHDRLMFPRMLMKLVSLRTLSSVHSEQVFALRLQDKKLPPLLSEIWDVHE
In short: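 HepG2 cells transiently transfected with GAL4-UAS reporter units for chimeric NR-Gal4 proteins, exposed to chemicals for 24 h. Reporter mRNA quantified by RT-PCR and capillary electrophoresis; gain of signal fitted relative to DMSO.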

[10] = biological target: Oxysterols receptor LXR-beta (Homo sapiens) (UniProt P55055); experiment: ATG_LXRb_TRANS: Attagene TRANS-FACTORIAL HepG2 Assay for human Liver X Receptor beta (LXRb) (AID 2282981); details: HepG2 Attagene TRANS GAL4-LXRb reporter, mRNA
Oxysterols receptor LXR-beta (Homo sapiens), sequence (P55055 whole entry, looked up, the tested form may be a part): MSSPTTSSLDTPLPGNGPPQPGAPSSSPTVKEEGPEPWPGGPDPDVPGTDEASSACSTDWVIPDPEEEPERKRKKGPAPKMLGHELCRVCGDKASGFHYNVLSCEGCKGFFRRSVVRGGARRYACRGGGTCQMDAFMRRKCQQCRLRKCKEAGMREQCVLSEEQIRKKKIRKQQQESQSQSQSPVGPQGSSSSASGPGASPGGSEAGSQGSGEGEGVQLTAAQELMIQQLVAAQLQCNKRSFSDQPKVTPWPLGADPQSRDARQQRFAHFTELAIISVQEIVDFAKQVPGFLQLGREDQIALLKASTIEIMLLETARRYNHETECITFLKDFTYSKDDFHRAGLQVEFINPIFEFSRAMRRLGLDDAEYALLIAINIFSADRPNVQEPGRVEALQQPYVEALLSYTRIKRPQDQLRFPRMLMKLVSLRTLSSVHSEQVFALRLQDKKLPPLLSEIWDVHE
In short: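 Multiplexed reporter assay, HepG2, 24 h dosing. Fluorescence of labelled RT-PCR products after capillary electrophoresis gives transcript level; positive fitting direction relative to DMSO.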

[11] = biological target: Hepatocyte nuclear factor 4-alpha (Homo sapiens) (UniProt P41235); experiment: ATG_HNF4a_TRANS: Attagene TRANS-FACTORIAL HepG2 Assay for human Hepatocyte Nuclear Factor 4 alpha (HNF4a) (AID 2282982); details: HepG2 HNF4a transactivation reporter, mRNA readout
Hepatocyte nuclear factor 4-alpha (Homo sapiens), sequence (P41235 whole entry, looked up, the tested form may be a part): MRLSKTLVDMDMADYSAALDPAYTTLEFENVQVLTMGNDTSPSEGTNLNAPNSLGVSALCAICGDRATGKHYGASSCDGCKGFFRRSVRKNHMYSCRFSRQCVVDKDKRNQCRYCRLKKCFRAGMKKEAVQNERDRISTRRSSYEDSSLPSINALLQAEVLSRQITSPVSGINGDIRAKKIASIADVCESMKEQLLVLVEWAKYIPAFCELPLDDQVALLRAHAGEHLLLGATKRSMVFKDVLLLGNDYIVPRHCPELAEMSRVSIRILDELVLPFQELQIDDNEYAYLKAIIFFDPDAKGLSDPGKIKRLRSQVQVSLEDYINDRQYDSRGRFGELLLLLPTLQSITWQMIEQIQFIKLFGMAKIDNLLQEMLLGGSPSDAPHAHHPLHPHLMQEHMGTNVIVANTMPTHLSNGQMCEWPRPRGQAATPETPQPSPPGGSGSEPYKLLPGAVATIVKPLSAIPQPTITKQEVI
In short: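 Endpoint reflects transcriptional activation of a GAL4-UAS reporter by an HNF4a-GAL4 chimera in transfected HepG2 cells, 24 h post-dosing. Fluorescence from RT-PCR products separated by capillary electrophoresis; DMSO baseline.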

[12] = ATG_M_06_TRANS: Attagene TRANS-FACTORIAL HepG2 Assay for M06 Transcription Factor (Internal Marker) (AID 2282983); details: HepG2 Attagene TRANS M06 internal marker reporter
In short: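 mRNA levels of a reporter transcript, quantified as FAM fluorescence on capillary electrophoresis, served as readout. HepG2 cells expressing exogenous GAL4-chimera reporter constructs were exposed for 24 h. Gain of signal over DMSO was evaluated.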

[13] = ATG_M_32_TRANS: Attagene TRANS-FACTORIAL HepG2 Assay for M32 Transcription Factor (Internal Marker) (AID 2282984); details: HepG2 Attagene TRANS M32 internal marker reporter
In short: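 Internal-marker readout from a multiplexed transcription reporter panel. HepG2 cells were transfected with GAL4-UAS reporter units, treated 24 hours, and reporter transcript levels determined by fluorescence after RT-PCR and capillary separation.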

[14] = biological target: Nuclear receptor subfamily 4 group A member 2 (Homo sapiens) (UniProt P43354); experiment: ATG_NURR1_TRANS: Attagene TRANS-FACTORIAL HepG2 Assay for human Nuclear Receptor Related Protein 1 (NURR1) (AID 2282985); details: HepG2 Attagene TRANS reporter, mRNA readout
Nuclear receptor subfamily 4 group A member 2 (Homo sapiens), sequence (P43354 whole entry, looked up): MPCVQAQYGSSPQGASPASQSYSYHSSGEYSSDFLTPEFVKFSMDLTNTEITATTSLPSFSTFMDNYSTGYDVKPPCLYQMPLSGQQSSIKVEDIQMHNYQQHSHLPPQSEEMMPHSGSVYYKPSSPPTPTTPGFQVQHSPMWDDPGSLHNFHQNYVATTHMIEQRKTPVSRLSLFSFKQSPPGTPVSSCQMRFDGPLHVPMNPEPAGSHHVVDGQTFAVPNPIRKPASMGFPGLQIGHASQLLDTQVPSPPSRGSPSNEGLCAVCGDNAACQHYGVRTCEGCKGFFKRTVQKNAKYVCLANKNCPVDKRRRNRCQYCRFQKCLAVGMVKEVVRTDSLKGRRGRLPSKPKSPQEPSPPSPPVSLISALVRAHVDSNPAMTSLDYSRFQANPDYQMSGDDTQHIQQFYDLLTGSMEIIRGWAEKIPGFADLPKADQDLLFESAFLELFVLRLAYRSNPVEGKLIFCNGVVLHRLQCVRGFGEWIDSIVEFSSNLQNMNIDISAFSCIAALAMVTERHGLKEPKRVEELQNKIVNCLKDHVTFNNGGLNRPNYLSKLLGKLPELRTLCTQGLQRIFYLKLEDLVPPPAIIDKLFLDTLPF
In short: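 Endpoint: reporter mRNA increase relative to DMSO. HepG2 cells transfected with reporter units, treated 24 h; RNA processed by RT-PCR, labelling, HpaI digestion and capillary electrophoresis.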

[15] = biological target: Transcriptional activator Myb (Homo sapiens) (UniProt P10242); experiment: ATG_Myb_CIS: Attagene CIS-FACTORIAL HepG2 Assay for human Myeloblastosis (Myb) Proto-Oncogene Transcription Factor (AID 2282986; active means hit-call score of the fitted dose curve at least 0.9, where 1 is the maximum; inactive means score below 0.9); details: HepG2 Attagene CIS-FACTORIAL Myb reporter transcription; actives raise or lower the signal
Transcriptional activator Myb (Homo sapiens), sequence (P10242 whole entry, looked up): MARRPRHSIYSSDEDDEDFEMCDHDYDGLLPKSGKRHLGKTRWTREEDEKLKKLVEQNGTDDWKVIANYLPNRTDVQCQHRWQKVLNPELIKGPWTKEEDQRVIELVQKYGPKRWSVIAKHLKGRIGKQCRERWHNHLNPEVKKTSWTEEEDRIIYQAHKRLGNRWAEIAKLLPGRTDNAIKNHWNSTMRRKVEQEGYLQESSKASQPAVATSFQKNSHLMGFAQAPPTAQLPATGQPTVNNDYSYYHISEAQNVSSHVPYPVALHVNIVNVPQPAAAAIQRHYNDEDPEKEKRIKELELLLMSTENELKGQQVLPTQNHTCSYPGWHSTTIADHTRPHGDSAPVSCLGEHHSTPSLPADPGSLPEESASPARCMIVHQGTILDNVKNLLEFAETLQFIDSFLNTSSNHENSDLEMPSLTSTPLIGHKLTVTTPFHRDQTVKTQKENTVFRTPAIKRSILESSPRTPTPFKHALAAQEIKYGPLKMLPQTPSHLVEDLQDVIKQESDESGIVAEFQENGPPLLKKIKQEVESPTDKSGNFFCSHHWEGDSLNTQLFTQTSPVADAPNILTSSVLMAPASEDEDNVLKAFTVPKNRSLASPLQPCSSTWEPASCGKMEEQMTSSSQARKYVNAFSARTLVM
In short: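 In this HepG2 transient-transfection format, cis-regulated reporter mRNA is quantified 24 h post-dosing by RT-PCR with capillary electrophoresis, fitted bidirectionally to DMSO baseline.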

[16] = ATG_GAL4_TRANS: Attagene TRANS-FACTORIAL HepG2 Assay for GAL4 (Internal Marker) (AID 2282976); details: HepG2 Attagene TRANS GAL4 internal marker reporter
In short: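 Background-control readout: GAL4-UAS reporter transcript in transiently transfected HepG2 cells after 24 h compound exposure. Measured by RT-PCR, 6-FAM primer extension, HpaI digest and capillary electrophoresis; gain-of-signal fit versus DMSO.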

[17] = ATG_M_19_TRANS: Attagene TRANS-FACTORIAL HepG2 Assay for M19 Transcription Factor (Internal Marker) (AID 2282974); details: HepG2 Attagene TRANS-FACTORIAL M19 internal marker reporter
In short: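 Using RT-PCR and capillary electrophoresis, reporter mRNA from transiently transfected human HepG2 cells was quantified following 24 h exposure; activity was fitted in the positive direction against DMSO.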

[18] = biological target: Bile acid receptor (Homo sapiens) (UniProt Q96RI1); experiment: ATG_FXR_TRANS: Attagene TRANS-FACTORIAL HepG2 Assay for Farnesoid X Receptor (FXR) (AID 2282979); details: HepG2 Attagene TRANS FXR-GAL4 reporter transcription;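 further: hits raise reporter mRNA above DMSO so AC50 marks FXR activation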
In short: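 HepG2 cells were transiently transfected with GAL4-UAS reporters driven by chimeric NR-Gal4 proteins and dosed for 24 h. Reporter mRNA was quantified by RT-PCR, fluorescent labelling, HpaI digestion and capillary electrophoresis, with gain of signal scored versus DMSO.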

[19] = biological target: Estrogen-related receptor gamma (Homo sapiens) (UniProt P62508); experiment: ATG_ERRg_TRANS: Attagene TRANS-FACTORIAL HepG2 Assay for human Estrogen-Related Receptor gamma (ERRg) (AID 2282977); details: HepG2 Attagene TRANS reporter, ERRg transactivation;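 further: hits increase reporter signal over DMSO so potencies reflect activators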
In short: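 Induction of reporter transcripts through a chimeric NR-Gal4 protein is quantified in transfected human HepG2 liver cells after 24 h chemical exposure, using RT-PCR with capillary electrophoresis detection and DMSO as baseline.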

[20] = biological target: Steroid hormone receptor ERR1 (Homo sapiens) (UniProt P11474); experiment: ATG_ERRa_TRANS: Attagene TRANS-FACTORIAL HepG2 Assay for human Estrogen-Related Receptor alpha (ERRa) (AID 2282971); details: HepG2 Attagene TRANS reporter, ERRa transactivation
In short: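 HepG2 cells transiently transfected with GAL4-UAS reporter units and chimeric NR-Gal4 constructs; after 24 hour compound incubation, reporter mRNA quantified by RT-PCR, fluorescent labelling and capillary electrophoresis, gain of signal versus DMSO.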

Measured: AC50

CC/C=C\C#N
not listed: [16] | [17] | [18] | [19] | [20]
inactive: all other assays above

CCC(C)COC(=O)CC(C)C (stereo not drawn)
not listed: [8] | [11] | [12] | [14] | [17] | [18] | [19] | [20]
inactive: all other assays above

CC(=O)OC(C)(C)C1CC=C(C)CC1 (stereo not drawn)
active: [6] 61.7 µM
not listed: [8] | [10] | [11] | [12] | [17] | [18] | [19] | [20]
inactive: all other assays above

C=CC(C)(CCC=C(C)C)OC(=O)CC (stereo not drawn)
not listed: [12] | [19] | [20]
inactive: all other assays above

CCCCC(CC)COCCO (stereo not drawn)
not listed: [10] | [11] | [12] | [14] | [17] | [18] | [20]
inactive: all other assays above

c1ccc2c(c1)-c1ccc3ccc4cccc5cc-2c1c3c45
active: [6] 0.422 µM
not listed: [8] | [16] | [17] | [19] | [20]
inactive: all other assays above

N=C1N=C(N)c2ccccc21
active: [6] 100 µM
not listed: [10] | [16] | [18] | [19] | [20]
inactive: all other assays above

CCCCCCCC(=O)N(C)C
not listed: [8] | [11] | [12] | [18]
inactive: all other assays above

CC1(C)[C@H](C=C(Cl)Cl)[C@H]1C(=O)OCc1cccc(Oc2ccccc2)c1
active: [4] 4.62 µM | [6] 8.45 µM
not listed: [9] | [10] | [12] | [13] | [18] | [19] | [20]
inactive: all other assays above
